Assay results taken from the supplement of paper PMC7695840.
Structures can show the parent of a compound that is named as a salt.

test system: Staphylococcus aureus MW2 delta-mecA (mecA-); assay: normalized GFP fluorescence (growth of mecA- strain) (fraction of control range); higher = more growth of mecA- strain; settings: compound concentration: 150 uM; cefoxitin: subinhibitory; fluorescent label: GFP
Summary of the method: (§1)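 In 1536-well plates holding 150 μM compound (1.5% DMSO), a 1:1 mix of pre-induced S. aureus MW2 cells was added at 5 µL/well, in one replicate. One strain carried the gene and DsRed, the other lacked the gene and carried GFP, and the LB held a subinhibitory antibiotic dose chosen daily. Plates stood unshaken for 20 h at 37 °C, 90% humidity, before DsRed (540/590) and GFP (485/520) readings, which were scaled per plate to single-strain control medians, with plates high in untreated ratio and rows above DsRed/GFP 10 dropped.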

Structure (SMILES)	normalized GFP fluorescence
OC[C@H]1O[C@@H](c2ccc(Cl)c(Cc3ccc(O[C@H]4CCOC4)cc3)c2)[C@H](O)[C@@H](O)[C@@H]1O	0.499
CC(C)(C)NCC(O)c1cc(O)cc(O)c1 (stereo not given)	0.587
N#C[C@@H]1CCCN1C(=O)CNC12CC3CC(CC(O)(C3)C1)C2 [Vildagliptin (LAF-237)]	0.68
Cc1ccc(=O)n(-c2ccccc2)c1 [Pirfenidone]	0.368
OC[C@H]1O[C@H]([S-])[C@H](O)[C@@H](O)[C@@H]1O.[Au+]	0.232
Clc1ccc(C(c2ccccc2Cl)C(Cl)Cl)cc1 (stereo not given)	0.148
CN(C)CCCOc1nn(Cc2ccccc2)c2ccccc12	0.19
CN(C)C(=N)NC(=N)N	0.544
C[N+](C)(C)C[C@H](O)CC(=O)[O-] [L-carnitine (Levocarnitine)]	0.171
Nc1c2c(nc3ccccc13)CCCC2	0.414
CN(C)CCN(Cc1ccccc1)c1ccccn1	0.488
Cc1ncc([N+](=O)[O-])n1CC(C)O (stereo not given) [Secnidazole (Flagentyl)]	0.266
CC(C)[C@H]1CC[C@H](C(=O)N[C@H](Cc2ccccc2)C(=O)O)CC1	3.92e-05
Cc1c(C(=O)NN2CCCCC2)nn(-c2ccc(Cl)cc2Cl)c1-c1ccc(Cl)cc1	0.177
C[C@@H]1C/C=C/C=C/C=C/C=C/[C@H](O[C@@H]2O[C@H](C)[C@@H](O)[C@H](N)[C@@H]2O)C[C@@H]2O[C@](O)(C[C@@H](O)C[C@H]3O[C@@H]3/C=C/C(=O)O1)C[C@H](O)[C@H]2C(=O)O	0.448
CCCCCCNC(=O)n1cc(F)c(=O)[nH]c1=O [Carmofur]	0.605
Cc1[nH+]cc(COP(=O)([O-])[O-])c(CN(CCN(CC(=O)[O-])Cc2c(COP(=O)([O-])O)c[nH+]c(C)c2O)CC(=O)[O-])c1O.[Mn].[Na+].[Na+].[Na+]	0.415
CC1=C(/C=C/C(C)=C/C=C/C(C)=C/C(=O)O)C(C)(C)CCC1	-0.00103
Cc1cnc(C(=O)NCCc2ccc(S(=O)(=O)NC(=O)NC3CCCCC3)cc2)cn1	0.553
CO/N=C(\C(=O)N[C@@H]1C(=O)N2C(C(=O)O)=C(C[N+]3(C)CCCC3)CS[C@H]12)c1csc(N)n1	0.0193

Structure (SMILES)	normalized GFP fluorescence
CC(=O)O[C@@]12CO[C@@H]1C[C@H](O)[C@@]1(C)C(=O)[C@H](O)C3=C(C)[C@@H](OC(=O)[C@H](O)[C@@H](NC(=O)OC(C)(C)C)c4ccccc4)C[C@@](O)([C@@H](OC(=O)c4ccccc4)[C@H]21)C3(C)C [Docetaxel (Taxotere)]	0.11
NCC[C@H](O)C(=O)N[C@@H]1C[C@H](N)[C@@H](O[C@H]2O[C@H](CN)[C@@H](O)[C@H](O)[C@H]2O)[C@H](O)[C@H]1O[C@H]1O[C@H](CO)[C@@H](O)[C@H](N)[C@H]1O [Amikacin hydrate]	0.412
OCCOCCN1CCN(C(c2ccccc2)c2ccc(Cl)cc2)CC1 (stereo not given)	-0.0253
CCN(CC)C(=O)c1ccc(O)c(OC)c1	0.00273
CCCCCC(C)N (stereo not given)	0.403
CCN(CC)CCNC(=O)c1ccc(N)cc1	0.328
Cc1cn[nH]c1	0.665
CC(C)C(=O)Nc1ccc([N+](=O)[O-])c(C(F)(F)F)c1	0.121
Nc1nc(O)c2ncn(CCC(CO)CO)c2n1	0.331
CCN(CCO)CCCC(C)Nc1ccnc2cc(Cl)ccc12 (stereo not given)	0.323
CN1CCC(=C2c3ccccc3CC(=O)c3sccc32)CC1 [Ketotifen fumarate (Zaditor)]	0.402
CCN1C(=O)NC(c2ccccc2)C1=O (stereo not given)	0.469
CC(COc1ccccc1)NC(C)C(O)c1ccc(O)cc1 (stereo not given)	0.474
O=C(O)CCCC[C@@H]1SC[C@@H]2NC(=O)N[C@@H]21	0.414
Cn1c(=O)c2c(ncn2CC2OCCO2)n(C)c1=O	0.29
O=C1c2cccc3c2[C@H](CCC3)CN1[C@@H]1CN2CCC1CC2 [Palonosetron HCl]	0.203
COC(=O)C1=C(C)NC(C)=C(C(=O)OC(C)C)C1c1cccc2nonc12 (stereo not given)	0.00618
Cc1ccc(C(=O)c2ccc(CC(=O)O)n2C)cc1	0.421
COc1nc(N)nc2c1ncn2[C@@H]1O[C@H](CO)[C@@H](O)[C@@H]1O [Nelarabine (Arranon)]	0.298
CCOC(=O)c1ncn2c1CN(C)C(=O)c1cc(F)ccc1-2	0.408

test system: Staphylococcus aureus MW2 (mecA+); assay: normalized DsRed fluorescence (growth of mecA+ strain) (fraction of control range); higher = more growth of mecA+ strain; settings: compound concentration: 150 uM; cefoxitin: subinhibitory; fluorescent label: DsRed
Summary of the method: as §1

Structure (SMILES)	normalized DsRed fluorescence
OC[C@H]1O[C@@H](c2ccc(Cl)c(Cc3ccc(O[C@H]4CCOC4)cc3)c2)[C@H](O)[C@@H](O)[C@@H]1O	0.698
CC(C)(C)NCC(O)c1cc(O)cc(O)c1 (stereo not given)	0.611
N#C[C@@H]1CCCN1C(=O)CNC12CC3CC(CC(O)(C3)C1)C2 [Vildagliptin (LAF-237)]	0.519
Cc1ccc(=O)n(-c2ccccc2)c1 [Pirfenidone]	0.778
OC[C@H]1O[C@H]([S-])[C@H](O)[C@@H](O)[C@@H]1O.[Au+]	0.538
Clc1ccc(C(c2ccccc2Cl)C(Cl)Cl)cc1 (stereo not given)	0.731
CN(C)CCCOc1nn(Cc2ccccc2)c2ccccc12	1.11
CN(C)C(=N)NC(=N)N	0.887
C[N+](C)(C)C[C@H](O)CC(=O)[O-] [L-carnitine (Levocarnitine)]	0.836
Nc1c2c(nc3ccccc13)CCCC2	0.996
CN(C)CCN(Cc1ccccc1)c1ccccn1	0.468
Cc1ncc([N+](=O)[O-])n1CC(C)O (stereo not given) [Secnidazole (Flagentyl)]	0.482
CC(C)[C@H]1CC[C@H](C(=O)N[C@H](Cc2ccccc2)C(=O)O)CC1	0.513
Cc1c(C(=O)NN2CCCCC2)nn(-c2ccc(Cl)cc2Cl)c1-c1ccc(Cl)cc1	0.769
C[C@@H]1C/C=C/C=C/C=C/C=C/[C@H](O[C@@H]2O[C@H](C)[C@@H](O)[C@H](N)[C@@H]2O)C[C@@H]2O[C@](O)(C[C@@H](O)C[C@H]3O[C@@H]3/C=C/C(=O)O1)C[C@H](O)[C@H]2C(=O)O	0.753
CCCCCCNC(=O)n1cc(F)c(=O)[nH]c1=O [Carmofur]	0.452
Cc1[nH+]cc(COP(=O)([O-])[O-])c(CN(CCN(CC(=O)[O-])Cc2c(COP(=O)([O-])O)c[nH+]c(C)c2O)CC(=O)[O-])c1O.[Mn].[Na+].[Na+].[Na+]	0.481
CC1=C(/C=C/C(C)=C/C=C/C(C)=C/C(=O)O)C(C)(C)CCC1	0.642
Cc1cnc(C(=O)NCCc2ccc(S(=O)(=O)NC(=O)NC3CCCCC3)cc2)cn1	0.734
CO/N=C(\C(=O)N[C@@H]1C(=O)N2C(C(=O)O)=C(C[N+]3(C)CCCC3)CS[C@H]12)c1csc(N)n1	0.073

Structure (SMILES)	normalized DsRed fluorescence
CC(=O)O[C@@]12CO[C@@H]1C[C@H](O)[C@@]1(C)C(=O)[C@H](O)C3=C(C)[C@@H](OC(=O)[C@H](O)[C@@H](NC(=O)OC(C)(C)C)c4ccccc4)C[C@@](O)([C@@H](OC(=O)c4ccccc4)[C@H]21)C3(C)C [Docetaxel (Taxotere)]	0.768
NCC[C@H](O)C(=O)N[C@@H]1C[C@H](N)[C@@H](O[C@H]2O[C@H](CN)[C@@H](O)[C@H](O)[C@H]2O)[C@H](O)[C@H]1O[C@H]1O[C@H](CO)[C@@H](O)[C@H](N)[C@H]1O [Amikacin hydrate]	0.639
OCCOCCN1CCN(C(c2ccccc2)c2ccc(Cl)cc2)CC1 (stereo not given)	0.833
CCN(CC)C(=O)c1ccc(O)c(OC)c1	0.0959
CCCCCC(C)N (stereo not given)	0.663
CCN(CC)CCNC(=O)c1ccc(N)cc1	0.696
Cc1cn[nH]c1	0.838
CC(C)C(=O)Nc1ccc([N+](=O)[O-])c(C(F)(F)F)c1	1.4
Nc1nc(O)c2ncn(CCC(CO)CO)c2n1	0.941
CCN(CCO)CCCC(C)Nc1ccnc2cc(Cl)ccc12 (stereo not given)	1.33
CN1CCC(=C2c3ccccc3CC(=O)c3sccc32)CC1 [Ketotifen fumarate (Zaditor)]	0.799
CCN1C(=O)NC(c2ccccc2)C1=O (stereo not given)	1.21
CC(COc1ccccc1)NC(C)C(O)c1ccc(O)cc1 (stereo not given)	0.631
O=C(O)CCCC[C@@H]1SC[C@@H]2NC(=O)N[C@@H]21	0.604
Cn1c(=O)c2c(ncn2CC2OCCO2)n(C)c1=O	1.05
O=C1c2cccc3c2[C@H](CCC3)CN1[C@@H]1CN2CCC1CC2 [Palonosetron HCl]	0.709
COC(=O)C1=C(C)NC(C)=C(C(=O)OC(C)C)C1c1cccc2nonc12 (stereo not given)	1.51
Cc1ccc(C(=O)c2ccc(CC(=O)O)n2C)cc1	0.279
COc1nc(N)nc2c1ncn2[C@@H]1O[C@H](CO)[C@@H](O)[C@@H]1O [Nelarabine (Arranon)]	0.855
CCOC(=O)c1ncn2c1CN(C)C(=O)c1cc(F)ccc1-2	0.611
